# USP28 block: inhibitors of human USP28 deubiquitinase; inhibition, % at 25 µM; purified USP28, Ub-rhodamine cleavage fluorescence, 30 min; 47,000 compounds, 3% hits
# USP17 block: inhibitors of human USP17 deubiquitinase; A8MUK1; purified USP17, Ub-rhodamine cleavage fluorescence, 3 h; inhibition, % at 50 µM; 47,000 compounds, 6.5% hits; AID 1645855
# OTUD3 block: blocks human OTUD3 ubiquitin-rhodamine cleavage | Q5T2D3 | purified OTUD3, Ub-rhodamine fluorescence, 2 h | inhibition, % at 25 µM | 47,000 compounds, 0.7% hits | AID 1645858
# USP30 block: human USP30 deubiquitinase inhibition | inhibition, % at 25 µM | AID 1645860 | 47,000 compounds, 5.3% hits | purified USP30, Ub-rhodamine cleavage fluorescence | Q70CQ3
# Starred values were filed as active, the others as inactive; . = no result given. Sampled rows, rich in hits. Any-hit rate of the full collection: about 11%. Rule as the data show it: active = inhibition above about 30%; inactive = the rest.
SMILES,USP28 block,USP17 block,OTUD3 block,USP30 block
CCOC(=O)c1ccc2nc(N3C(=O)c4oc5ccccc5c(=O)c4C3c3ccco3)sc2c1 (stereo not drawn),-9.4,-5.9,-8.3,-27.1
CC1(C(=O)NC2CCCC2)Cn2c(nc3ccccc32)C(=O)N1Cc1ccc(F)cc1 (stereo not drawn),-6.9,-3.2,-9.0,-8.4
CNc1cncc(C2CCN(C(=O)c3ccn(C)n3)CC2)n1,0.7,3.9,15.6,1.7
CC1=NS(=O)(=O)N(Cc2ccccc2)C=C1C(=O)Nc1ccccc1,-54.4,-85.1,-57.9,-299.1
O=C(COC(=O)c1cc2ccccc2oc1=O)Nc1ncccn1,-68.1,-68.3,-52.5,-237.1
CCOC(=O)c1ccc(NC(=O)c2ccc(S(=O)(=O)N3CCc4ccccc4C3)cc2)cc1,9.4,32.5*,8.9,49.6*
O=C1CCSc2ccccc2N1Cc1ccccc1F,25.5,-0.1,-0.4,13.6
CN1C(=O)CO[C@H]2CN(C(=O)c3cccc4c3OCCO4)C[C@@H]21,5.4,3.2,3.6,14.8
COc1ccc2c(c1)C=C(C(=O)Nc1ncc(Cc3ccc(C)cc3)s1)C=CO2,5.8,-2.6,-1.1,-15.8
COc1ccc(N2CCN(CC(O)COCc3ccc(Cl)cc3)CC2)cc1 (stereo not drawn),-14.2,.,-4.2,-52.2
O=C(NCc1c(-c2ccc(F)cc2)nc2n1CCS2)c1cccnc1,-2.0,-8.5,-4.3,-0.9
Cc1cccc(NC(=O)CC2Nc3ccccc3OC2=O)c1 (stereo not drawn),3.9,40.5*,-6.9,-40.7
CCCc1ncc(-c2c[nH]c3ccccc23)o1,-2.1,-28.3,-5.2,-9.9
Cc1nc(N2CCCC2)ncc1C(=O)Nc1ccc(Cl)cc1,15.5,44.8*,2.3,5.3
O=C(CNCc1cccc(Cl)c1)N1CCc2ccccc2C1,7.1,46.1*,3.2,3.1
Cc1ccccc1C(=O)Nc1ccc(Cc2ccc(NC(=O)c3ccccc3C)c(O)c2)cc1O,15.0,55.4*,-10.8,-158.0
O=C(NC[C@@H]1OC[C@H]2CN(CC3CCOC3)CC[C@H]21)c1ccnnc1 (stereo partly drawn),10.5,-6.6,16.2,28.0
Cc1ccc(Nc2nc3ccncc3n(Cc3ccccc3)c2=O)cc1C,-10.8,-20.5,-10.6,-20.7
COc1ccc(-c2nc(CCNC(=O)c3c(F)cccc3F)cs2)cc1,5.3,9.7,7.1,-1.1
Cc1ccc(-c2noc(-c3nnc(SCC(=O)NC4CCCC4)n3C)n2)cc1,10.0,53.1*,15.9,29.2
COC(=O)c1ccccc1NC(=O)c1ccc(S(=O)(=O)N2CCCC2)cc1,4.6,15.5,3.1,42.6*
Cc1sc(NC(=O)CN2CCCCC2)nc1-c1ccc2c(c1)CCN2C(=O)c1cccc(F)c1,0.0,36.4*,0.3,0.1
O=C(NCc1ccc2c(c1)OCO2)c1cccc(-c2cnc(N3CCCC3)nc2)c1,13.7,30.2*,14.1,43.1*
CCn1c(=O)c(-c2ccc(C(=O)Nc3cc(C)ccc3OC)cc2)nc2cccnc21,11.1,36.7*,7.7,21.3
Cc1cnn(CC2CN(Cc3nc(-c4ccoc4)no3)CCO2)c1 (stereo not drawn),6.8,10.5,9.4,18.7
SMILES,USP28 block,USP17 block,OTUD3 block,USP30 block
CCOc1ccc(NC(=O)CSc2nnc(Cc3cccc4ccccc34)n2C)cc1,66.9*,65.1*,7.3,46.0*
COc1cccc(OC)c1C(=O)C1CC(=O)Nc2n[nH]c(C)c21 (stereo not drawn),-2.1,-2.5,-0.3,4.6
Cc1cc(C)cc(NC(=O)C2C3C=CC4(O3)C2C(=O)N(C2CC2)C4C(=O)NC2CCCCC2)c1 (stereo not drawn),-8.8,2.9,-13.4,-39.4
Cc1cc(C)c(S(=O)(=O)N2CCC(C(=O)OC(C)C(=O)Nc3ccccc3-c3ccccc3)CC2)c(C)c1 (stereo not drawn),2.7,-1.7,6.8,-3.7
CC(Sc1ncnc2nc[nH]c12)C(=O)Nc1ccc(Br)cc1F (stereo not drawn),11.4,16.1,10.3,27.2
Cc1ccc(S(=O)(=O)N2CCC(C(=O)OCC(=O)Nc3ccc4c(c3)CCC4)CC2)cc1C,14.9,8.1,9.7,8.5
COc1ccccc1NC(=O)C1=C(C)Nc2nc(-c3ccc(N(C)C)cc3)nn2C1c1ccncc1 (stereo not drawn),3.4,40.3*,14.5,30.0*
O=c1ccn(-c2ccccc2)nc1-c1nc(-c2ccc(Br)cc2)no1,12.8,36.6*,14.5,21.2
Cc1cccc(C(=O)NC(C)c2nnc(SCC(=O)Nc3ccc(F)cc3)n2C)c1 (stereo not drawn),-0.7,-5.2,-0.1,10.5
O=C(Nc1ccc(NS(=O)(=O)c2ccc3c4c(cccc24)CC3)cc1)c1ccccc1,0.3,50.5*,1.7,-61.1
O=C1C/C(=C\c2cccc(Br)c2)Cc2ccccc21,34.0*,13.7,21.8,20.6
Cc1cccc(Nc2cccc(C3CCCN3CC(N)=O)n2)n1 (stereo not drawn),-7.9,-27.6,-0.5,0.4
CC(=O)C1=C(O)[C@@]2(O)C(=O)c3c(c(C)c4ccc(C)c(O)c4c3O)C[C@H]2[C@@H](N)C1=O,65.9*,48.6*,50.8*,-126.2
Cc1cc(-c2cnc(N(C)C)nc2-c2ccc(CNC(=O)Cc3ccc(F)cc3)cc2)on1,16.1,63.5*,17.4,23.5
CC(C)c1cccc(NC(=O)c2nc(N3CCSCC3)c3cnn(C)c3n2)c1,27.2,5.9,10.8,-0.5
CN(C1CCCCC1)S(=O)(=O)c1ccc(S(=O)(=O)N2CCN3CCCC3C2)cc1 (stereo not drawn),-10.2,-8.7,-1.3,-2.3
CC(C)c1ccc(N2CCN(Cc3ccc(F)cc3F)C2=O)cc1,21.1,-12.8,-2.6,8.2
COc1cccc2c1C(=O)c1ccc3c(c1C2=O)C(=O)CC(C)(O)C3 (stereo not drawn),0.3,62.2*,-0.9,21.5
CCOC(=O)C1CCN(Cc2cc(=O)oc3cc(O)c(O)cc23)CC1,84.8*,85.5*,84.5*,52.2*
Cc1ccc(CSc2nnc(C3CCNCC3)o2)cc1,32.4*,-5.5,11.8,19.1
Cc1cc(=O)[nH]c(SCC(=O)c2cc(C)n(CCC3=CCCCC3)c2C)c1C#N,-57.8,47.3*,-35.8,-270.9
Nc1c(-c2nc(-c3ccc4c(c3)OCO4)cs2)nnn1-c1ccccc1,7.3,64.9*,-1.2,15.3
CC(=O)Nc1ccc(S(=O)(=O)NCc2ccc(C(=O)NCCc3ccc(Cl)cc3)cc2)cc1,91.8*,17.0,5.8,95.6*
COc1ccc(C2CC(=O)Nc3n[nH]c(-c4ccccc4)c32)c(OC)c1 (stereo not drawn),10.2,40.8*,-1.1,44.2*
O=C1CCN(C(=O)COc2ccc(Cl)cc2)c2ccccc2N1,-4.3,-8.9,-4.3,15.3
SMILES,USP28 block,USP17 block,OTUD3 block,USP30 block
Cc1ccccc1OCCCn1c(CN(C)C(=O)c2ccco2)nc2ccccc21,-3.6,30.5*,-9.7,-6.3
COC(=O)c1ccccc1NC(=O)COC(=O)CCc1ccccc1,25.6,22.2,22.8,24.7
COc1ccc(Nc2nc(NCc3ccccc3)nc3c2cnn3C)cc1,-0.5,31.9*,-15.8,27.7
Cc1cn2c(=O)cc(COC(=O)COc3ccccc3F)nc2s1,-6.5,-7.9,-2.1,5.4
COc1ccc(CCNC(=O)Cn2c(=O)c3sccc3n(Cc3ccccc3F)c2=O)cc1OC,-6.0,60.0*,15.6,51.9*
Cc1ccc(C2c3c(oc4ccccc4c3=O)C(=O)N2c2nc3ccc(F)cc3s2)o1 (stereo not drawn),0.0,27.2,3.0,14.9

# From PubChem
